Shown are actives, neighbours in structure and some others; about 2.7% of the full set was active somewhere.
mIDH1 inhibitor: human IDH1 R132H inhibition. O75874. IDH1-R132H enzyme, NADPH consumption, diaphorase/resazurin fluorescence. Potency, µM (top dose mostly 76.6 µM), for inactives: at the top dose activity change, negative = inhibition, most hits filed as inhibitors. 0.093% of 390,000 active. AID 602179; further: potency means the concentration at half of the fitted maximal effect; on the % scale 0 is the no-effect control and ±100 the full control effect; nearly all actives have a fitted effect of over 65% in size
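IDH1-R132H (0.5 ug/mL) preincubated 30 min with compound, then NADPH (0.016 mM) and alpha-KG (2 mM) added; 80 min at RT, pH 7.5. Remaining NADPH coupled via diaphorase/resazurin to fluorescence (540/590 nm); concentration-response curves normalized to no-enzyme control.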
Nrf2 ARE act: activates Nrf2 signaling | AREc32 ARE-luciferase reporter (MCF7-derived line), luminescence, 24 h | Potency, µM (top dose mostly 46.1 µM), inactives show top-dose activation, most hits filed as activators | 0.31% of 410,000 active; further: potency means the concentration at half of the fitted maximal effect; % of control where 0% means no effect; nearly all actives have a fitted effect of over 65% in size
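Steps: seed AREc32_Fluc cells (1000/well, 5% FBS OPTI-MEM); incubate overnight at 37 deg C; add 23 nL compound; incubate 24 hr; add Steady-Glo; hold 30 min RT; read luminescence.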
12-LOX inh: inhibitors of human 12S-lipoxygenase ALOX12; P18054; AID 1671190; purified 12hLO, xylenol orange hydroperoxide absorbance; 1.1% of 580,000 active; Potency, µM (doses to about 108 µM), for inactives: at the highest dose activity change, negative = inhibition, usual class: inhibitors; further: potency means the concentration at half of the fitted maximal effect; on the % scale 0 is the no-effect control and ±100 the full control effect
Target sequence (P18054 whole entry, looked up): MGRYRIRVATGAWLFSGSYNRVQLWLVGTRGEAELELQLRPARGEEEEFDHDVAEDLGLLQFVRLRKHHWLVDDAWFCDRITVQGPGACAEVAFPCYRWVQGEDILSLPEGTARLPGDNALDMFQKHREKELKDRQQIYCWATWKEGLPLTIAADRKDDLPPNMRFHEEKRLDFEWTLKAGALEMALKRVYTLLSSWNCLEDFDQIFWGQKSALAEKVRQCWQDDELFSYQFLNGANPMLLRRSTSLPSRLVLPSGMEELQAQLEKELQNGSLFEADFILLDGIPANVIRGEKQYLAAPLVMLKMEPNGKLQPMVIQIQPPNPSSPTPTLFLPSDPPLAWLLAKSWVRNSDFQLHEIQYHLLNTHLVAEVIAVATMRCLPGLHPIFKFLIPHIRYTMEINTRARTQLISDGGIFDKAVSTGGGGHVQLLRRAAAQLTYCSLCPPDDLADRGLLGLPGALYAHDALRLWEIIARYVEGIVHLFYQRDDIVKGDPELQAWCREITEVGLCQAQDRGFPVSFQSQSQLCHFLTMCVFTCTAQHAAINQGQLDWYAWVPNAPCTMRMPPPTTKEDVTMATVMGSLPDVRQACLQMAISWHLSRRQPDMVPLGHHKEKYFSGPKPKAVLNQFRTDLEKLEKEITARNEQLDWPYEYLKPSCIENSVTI
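Purified human 12hLO at 150 nM in 25 mM Hepes, 0.01% Triton X-100, pH 7.0, preincubated 15 min at room temperature with compound. Reaction started with 40 uM arachidonic acid, 30 min at room temperature. Hydroperoxide measured by Fe-xylenol orange, 573/405 nm absorbance ratio.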
Nrf2 inh: Nrf2 pathway inhibition | A549 ARE-Fluc reporter, luciferase luminescence, 18-24 h | Potency, µM (top dose mostly 46 µM), inactives show at the highest dose activity change, negative = inhibition, usual class: inhibitors | 2.1% of 360,000 active; further: potency means the concentration at half of the fitted maximal effect; on the % scale 0 is the no-effect control and ±100 the full control effect; nearly all actives have a fitted effect of over 60% in size
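Concentration-response testing used A549 ARE_Fluc cells at 5000 cells/well. Following an 18-24 h compound incubation, viability was read by fluorescence (Ex 405/Em 525) and luciferase output by luminescence.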
A549 viability: A549 cytotoxicity, counter-screen for Nrf2 inhibitors; 0.16% of 390,000 active; A549 ARE-Fluc cells, CellTiter-Fluor viability, 18-24 h; Potency, µM (top dose mostly 46 µM), for the others: at the highest dose activity change, negative = cytotoxicity, most hits filed as inhibitors; AID 504648; further: potency means the concentration at half of the fitted maximal effect; on the % scale 0 is the no-effect control and ±100 the full control effect
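A549 ARE_Fluc cells in 5% FBS OPTI-MEM were exposed to compounds in concentration-response for 18-24 h at 37 deg C. Viability was read by CellTiter-Fluor fluorescence (Ex 405/Em 525) after 30 min, before the luciferase read.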
LDHA block: LDHA (human) enzyme inhibition | AID 1347041 | activity change, % (values are at about 110 or 230 µM) | purified LDHA, NADH/diaphorase-resazurin fluorescence; stronger effect = lower value | 0.15% of 480,000 active | P00338; in the data active means activity change below about -30%; inconclusive means mostly about -25% to -30%;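 further: plate controls were DMSO wells for no effect and wells without enzyme for full effect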
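Resorufin fluorescence (ex540/em590), read at 0 and 20 min after diaphorase/resazurin addition, reports the NADH left after a 5 min room-temperature reaction of 2 nM human LDH5 with 0.06 mM NADH and 0.2 mM pyruvate.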
* marks the source's active call; other numbers are inactive results; ? = inconclusive; nt = no result given; [ ] = another dose, or the depositor's remark. Unless noted, the call rests on the fitted dose curve; in most records, active means well fitted curve in the direction sought with a large enough effect; inconclusive means small, poorly fitted or top-dose-only effect, or another doubt; inactive means no such curve, though single readings can be large; an effect the other way counts as inactive or inconclusive.

SMILES	mIDH1 inhibitor	Nrf2 ARE act	12-LOX inh	Nrf2 inh	A549 viability	LDHA block
CC1Cc2cc(S(=O)(=O)NCc3ccc(N(C)C)cc3)ccc2N1C(=O)C1CCC1 (centres undefined)	5%	5%	-10%	23µM*	-2%	4
CCN1CCN(C(=O)c2c(-c3ccccc3Cl)noc2C)CC1	nt	nt	8%	nt	nt	1
CC(C)(C)C(=O)COC(=O)c1ccccc1SC1CCS(=O)(=O)C1 (centres undefined)	nt	nt	16%	nt	nt	0
CC(=O)N1N=C(c2ccc(Br)cc2)CC1c1ccc(Br)cc1 (centres undefined)	2%	4%	?	nt	nt	-1
Cc1cc(F)ccc1S(=O)(=O)N1CCC2(CC1)OCCN2S(=O)(=O)c1cccs1	2%	2%	17%	12µM*	-12%	-2
Cc1ccc(-c2csc(=S)n2CC(=O)OCC(=O)NC(C)C(C)C)cc1 (centres undefined)	12%	3%	1%	-23%	-3%	-2
Cc1ccc(NNC(N)=S)cc1Cl	5%	3%	28µM*	-5%	0%	5
Cc1cccc(CN2CCN(C3CN(Cc4cn(Cc5cccc(C(F)(F)F)c5)nn4)S(=O)(=O)C3)CC2)c1 (centres undefined)	nt	1%	13µM*	nt	nt	-6
COc1ccc(Cl)cc1C=CC=Nc1ccccc1O	5%	10µM*	?	-7%	-7%	15
O=C(c1sc2cc(F)ccc2c1Cl)N1CCN(c2cccc(Cl)c2)CC1	6%	0%	-13%	-22%	1%	-2
O=C(NCC(c1ccco1)N1CCOCC1)c1cc(=O)c2cc(Cl)ccc2o1 (centres undefined)	nt	nt	?	nt	nt	2
CC(=O)c1ccc(NS(=O)(=O)c2cccc(C(=O)Nc3ccccc3C(=O)O)c2)cc1	-12%	-1%	32µM*	?	?	-7
Nc1nc(N2CCN(c3ccccn3)CC2)nc2ccccc12	0%	6%	?	?	-27%	-30*
Cc1ccc2c(c1)[C@H]1[C@H](CO2)[C@H](c2ccccc2)[C@]2(C)C(=O)NCC(=O)N12	21%	-1%	?	-9%	-4%	-9
CCc1ccc2oc(=O)cc(CN3CCN(CC(=O)N4CCCCC4)CC3)c2c1	nt	nt	-26%	nt	nt	?
Cc1cc(Sc2nnc(N)s2)c2ccccc2n1	7%	-5%	3%	?	-4%	-11
COc1ccccc1N1CCN(Cc2cc(Br)c(O)c3ncccc23)CC1	1%	1%	35µM*	18µM*	-8%	15
Cc1oc(-c2ccccc2F)nc1CSCC(=O)NC1CCCC1	-10%	0%	0%	18µM*	0%	-1
COc1ccc(CN2CCCC23Cc2ccccc2CNC3=O)cn1 (centres undefined)	nt	nt	8%[6.33 µM]	nt	nt	nt
Nc1c(Cl)ncnc1NCc1cccnc1	-8%	-1%	-5%	5%	4%	-2
CC(=O)OCCn1c(C)[n+](CCOC(C)=O)c2cc(Cl)c(Cl)cc21	3%	-1%	30%	-1%	-3%	-16
COc1cc(C(=O)Nc2cccc(-c3nncn3C)c2)cc(OC)c1C	nt	nt	-36%	nt	nt	8
Cc1ccc(N2C(=O)c3cccnc3C2Nc2ccc(F)cc2C)cc1 (centres undefined)	nt	nt	?	nt	nt	10
O=c1[nH]c(C2CCN(Cc3cccc(-c4cccs4)c3)CC2)nc2ccc(F)cc12	nt	nt	20%	nt	nt	nt
O=C(CSc1nnc(-c2c[nH]c3ccccc23)o1)N(Cc1ccccc1)c1ccc(F)cc1	1%	4%	nt	18µM*	?	-6
SMILES	mIDH1 inhibitor	Nrf2 ARE act	12-LOX inh	Nrf2 inh	A549 viability	LDHA block
O=C(Nc1ccc(F)c(S(=O)(=O)N2CCOCC2)c1)C(Sc1ccccc1)c1ccccc1 (centres undefined)	nt	nt	-30%	nt	nt	6
N#Cc1ccc(/C=N/Nc2ccc3ccccc3c2)cc1	nt	nt	?	nt	nt	6
CN(C)CCNCc1ccc2c(c1)OCO2	nt	nt	?	nt	nt	8
O=C(O)c1cc(-c2ccccc2F)no1	nt	nt	?	nt	nt	1
Cc1ccc(N2C(=O)N(Cc3ccc4c(c3)OCO4)c3ccccc3S2(=O)=O)c(C)c1	nt	nt	?	nt	nt	-1
C=CCOc1ccc(CN(C)C(=O)CNC(=O)c2ccc(-c3ccccc3)cc2)cc1	-6%	2%	-12%	16µM*	-21%	-9
CC(C)Cc1nc(C#N)c(N2CCN(c3cccc(Cl)c3)CC2)o1	nt	nt	-6%	nt	nt	2
CCCCCc1ccc(C(=O)CCN(C)C)cc1	nt	nt	?	nt	nt	0
CC(=O)c1sc(N/N=C\c2c(O)ccc3ccccc23)nc1C	9%	4%	40µM*	?	-5%	5
Cc1cccc(NC(=S)NCCc2ccccc2)n1	12%	4%	20µM*	-22%	-1%	0
COC(=O)CCCn1c(-c2ccc(C)cc2)c(C)n2c3c(=O)n(C)c(=O)n(C)c3nc12	9%	-1%	-22%	-27%	-10%	2
N#Cc1c(N)n[nH]c1CCCNC(=O)c1cn(Cc2ccccc2)nc1-c1cccnc1	nt	nt	39%	nt	nt	0
Cc1nc(-c2ccc(NC(=O)c3ccco3)cc2)cs1	-1%	-3%	-14%	7.3µM*	3%	-5
CC(=O)NC[C@@H]1C=C(C)[C@H](Cc2nc3ccc(C)cc3[nH]2)C[C@H]1C(C)C	nt	nt	26%[176 µM]	nt	nt	nt
CC(Oc1cccc(Cl)c1)C(=O)Nc1nc(-c2ccccn2)cs1 (centres undefined)	8%	?	-14%	16µM*	?	5
N#C/C(=C\c1ccc(Oc2ccc(C(F)(F)F)cc2[N+](=O)[O-])cc1)c1nc2ccccc2[nH]1	0%	4%	15%	16µM*	?	-5
C/C(=N\NC(=S)NCc1ccccc1)c1ccc(C)o1	0%	27%	16µM*	7%	3%	-10
Clc1ccccc1-c1nc(-c2ccncc2)no1	5%	11µM*	?	?	-7%	2
O=C(Nc1nnc(-c2ccncc2)s1)C1CCCO1 (centres undefined)	6%	0%	?	?	16%	-3
CCCC(=O)Nc1ccc2oc(-c3ccccc3C)nc2c1	nt	nt	-38%	nt	nt	-1
COC(=O)c1c(NC(=O)/C=C/C(=O)O)sc(Cc2ccccc2)c1C	6%	22µM*	nt	-21%	-12%	-17
